Test results from PubChem BioAssay (NCI).
Compounds without any hit were thinned out: in the full panel of roughly 83,000, 20% have a hit.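 96-well plates, one dose, 48 hours. Percent growth reported; active if below 10.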 A number with no mark means an inactive call. The source made the active and inactive calls.

System: CAKI-1 renal
Test: NCI-60 one-dose screen, 48 h (100 = growth as untreated, 0 = no growth, -100 = all killed)
Conditions: 10 µM

In order of rising growth:
1. O=S(=O)(CCN1CCOCC1)Nc1cc(-c2ccc3ncnc(Nc4ccc(F)c(Cl)c4)c3c2)cnc1Cl  17%
2. O=C(NCCNc1nccc(-c2c(-c3cccc(O)c3)nc3sccn23)n1)c1ccccc1O  24.3%
3. O=C(Nc1ccc(-n2ccc3c(NC(=O)c4ccccc4)ncnc32)cc1)c1ccc(Cl)c(C(F)(F)F)c1  34.8%
4. COc1cc(-c2nc(SCC(=O)Nc3ccc(C(C)=O)cc3)[nH]c(=O)c2C#N)cc(OC)c1OC  61.5%
5. COc1ccc(OCC(O)CN2CCN(c3ccc(Cl)cc3)CC2)cc1 (stereo not drawn)  79.9%
6. CC(C)(C)C(=O)/C=c1/[nH]c(=O)/c(=C/c2ccccc2O)s1  81.1%
7. O=C1/C(=C/c2cccc3cnccc23)Cc2cc(F)ccc21  84.5%
8. COc1ccc(-c2nnc(SCC(=O)N3CCN(c4cc5c(cc4F)c(=O)c(C(=O)O)cn5C4CC4)CC3)o2)cc1OC  97.1%
9. C[C@]12O[C@H]1[C@H](O)c1c(cc(O)c3c1C(=O)c1cccc(O)c1-3)C2=O  99.9%
10. O=C1c2ccccc2OC=C(c2ccccc2)N1CCCCN1CCCCC1  101%
11. O=C1OC(N(Cc2ccc(Cl)cc2)c2ccccc2)c2ccccc21 (stereo not drawn)  103%
12. COc1ccc(-c2nnc(NC(=O)CN3CCN(c4cc5c(cc4F)c(=O)c(C(=O)O)cn5C4CC4)CC3)s2)cc1OC  104%

In the case of `CCCCCCCCCCCCCCCC(=O)NS(=O)(=O)OC[C@H]1O[C@@H](n2cnc3c(N)ncnc32)[C@H](O)[C@@H]1O`, the growth is reported as -61.4% (active).
